{"source": "PubChem BioAssay AID485313", "about": "(National Center for Advancing Translational Sciences (NCATS), 2010)", "note": "Screen size: about 320,000 compounds; about 7,600 (2.4%) were called active. Roughly 3% stayed inconclusive and do not appear here. For the sample, actives were picked, then their nearest neighbours and some compounds at random. Unmarked numbers belong to inactive results. The call rests on the fitted dose curve; in most records, active means well fitted activation curve with a large enough effect; inconclusive means small, poorly fitted or top-dose-only effect; inactive means no such curve, though single readings can be large or run the other way. Potency means the concentration at half of the fitted maximal effect."}
{"test": "qHTS Assay for NPC1 Promoter Activators; further: nearly all actives have a fitted effect of over 60% in size;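 on activation: reporter is driven by a mutant NPC1 promoter; % of control where 0% means no effect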", "conditions": "Huh7 NPC1 promoter luciferase reporter, 24 h; series mostly up to 9.22 µM; activation: at the top concentration", "procedure,_shortened": "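Stable NPC1-promoter luciferase Huh7 line; cpd (DMSO) 24 h, 37 °C, 5% CO2; Amplite luciferase reagent 10 min RT; luminescence readout. qHTS format.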"}
{"compound": "COc1ccccc1-c1cc(C(=O)NCCCn2ccnc2)no1", "activation": "0.398%"}
{"compound": "c1cnc(Nc2nc(-c3ccc4ccccc4c3)cs2)nc1", "Potency": "282 nM (active)"}
{"compound": "Cc1cc(C(=O)OCC(=O)Nc2nnc(C(C)C)s2)c2ccccc2n1", "activation": "-1.33%"}
{"compound": "CCS(=O)(=O)n1nc(-c2ccccc2)nc1SCc1ccccc1", "Potency": "3550 nM (active)"}
{"compound": "CCCCCOC(=O)NCCOC(=O)Nc1ccc(C(=O)OCC)cc1", "activation": "-4.44%"}
{"compound": "O=C(COC(=O)c1ccncc1)c1ccccc1", "activation": "7.21%"}
{"compound": "Cc1ccc(NC(=O)CCC(=O)N2CCC(c3ccccc3)=N2)cc1S(=O)(=O)N1CCCCC1", "activation": "-1.45%"}
{"compound": "Cc1ccc(NC(=O)Nc2ccc3oc(C)nc3c2)cc1", "Potency": "1120 nM (active)"}
{"compound": "CNS(=O)(=O)c1cccc(C(=O)OCC(=O)N2c3ccccc3NC(=O)C2(C)C)c1", "activation": "-0.887%"}
{"compound": "CCCCC(CC)C(=O)Nc1ccc(Cl)cn1", "note": "(stereo not drawn)", "activation": "0.296%"}
{"compound": "O=c1ccc(S(=O)(=O)N2CCCC2)cn1Cc1nc(-c2ccccc2)no1", "activation": "-1.51%"}
{"compound": "CCc1sc(C(=O)N2CCN(CC(=O)Nc3cccc(F)c3)CC2)cc1C", "activation": "-2.76%"}
{"compound": "CCCn1c(N)c(C(=O)CSc2nnc3n2CCCCC3)c(=O)[nH]c1=O", "activation": "0.178%"}
{"compound": "COc1ccc(NS(=O)(=O)c2cc(NC(=O)COc3ccccc3F)ccc2OC)cc1", "activation": "-1.42%"}
{"compound": "CN(C)/C=C(\\C#N)C(=O)c1cccnc1Oc1ccc(F)cc1F", "activation": "-8.2%"}
{"compound": "CCOC(=O)c1cc2ccccc2n1CC(=O)c1ccccc1", "activation": "-2.8%"}
{"compound": "N#Cc1ccc(C2N=C(c3ccccc3)NO2)cc1", "note": "(stereo not drawn)", "Potency": "1260 nM (active)"}
{"compound": "CC(=O)Nc1ccc(NC(=S)NC(=O)/C=C/c2ccccc2)cc1", "activation": "-7.81%"}
{"compound": "O=C(Cn1cnc2c(cnn2-c2ccccc2)c1=O)NCc1ccccc1", "activation": "0.0668%"}
{"compound": "O=c1oc2ccc(C#CC3(O)CCCCC3)cc2cc1-n1cc(-c2ccsc2)nn1", "activation": "0.191%"}
{"compound": "CN(CCOc1ccccc1)C(=O)c1cc(-c2ccco2)nc2ccccc12", "activation": "0.0692%"}
{"compound": "Cc1ccc(C(=O)OCC(=O)NCc2cc(C)c(O)c(C)c2)cc1S(=O)(=O)N1CCCCC1", "activation": "0.848%"}
{"compound": "Cc1nonc1NC(=O)CSc1nc2ccccc2cc1C#N", "activation": "2.61%"}
{"compound": "CC(C)n1c(COc2ccccc2)nc2ccccc21", "activation": "5.01%"}
{"compound": "COc1ccccc1OCCNC(=O)CCNC(=O)c1ccccc1Cl", "activation": "0.549%"}
{"compound": "CCc1ccc(NC2Nc3cc(C)nn3S2)cc1", "note": "(stereo not drawn)", "Potency": "2820 nM (active)"}
{"compound": "CN(C(=O)COC(=O)c1cc(=O)[nH]c2ccccc12)C1CCCCC1", "activation": "16.7%"}
{"compound": "COC(=O)c1ccc(C23CC4(C2)[C@H](CN(Cc2cccnc2)[C@@H]4c2ccccc2)C3c2ccc(Cl)nc2)cc1", "note": "(stereo partly drawn)", "activation": "-3.01%"}
{"compound": "O=C(Nc1nnc(SCc2ccc(Cl)cc2Cl)s1)C1COc2ccccc2O1", "note": "(stereo not drawn)", "activation": "0.802%"}
{"compound": "COc1cccc(NC(=O)CN(C)C(=O)CSC(=S)N2CCCC2)c1", "activation": "-0.0559%"}
{"compound": "CC(=O)Nc1ccc(NC(=O)COC(=O)c2ccccc2C(=O)c2ccccc2)cc1", "activation": "1.63%"}
{"compound": "Cc1ccc(CSc2ccc(S(=O)(=O)N3CCCCC3)cn2)cc1", "activation": "0.776%"}
{"compound": "O=C(O)c1cccc(S(=O)(=O)N2CC=C(c3ccccc3)CC2)c1", "activation": "-3.36%"}
{"compound": "Nc1c(C(=O)OCC(=O)Nc2ccc(OC(F)F)cc2)[nH]c(=O)[nH]c1=O", "activation": "0.835%"}
{"compound": "Cc1nc2sc(C(=O)c3ccccc3)c(N)c2c2c1CCCC2", "activation": "27%"}
{"compound": "CCCCNC(=O)Cn1nc(C)c(S(=O)(=O)N2CCOCC2)c1C", "activation": "-10.9%"}
{"compound": "C=CCC1(CC=C)CCCN1C(=O)c1cc(COc2ccc(-n3cncn3)cc2)on1", "activation": "-27%"}
{"compound": "COc1cc(Cl)ccc1OCc1cc(C(=O)N2CC[C@@H]3CCCC[C@H]3C2)no1", "activation": "25.8%"}
{"compound": "Cc1ccc(C(=O)O/N=C(\\N)c2ccccn2)cc1Cl", "Potency": "1580 nM (active)"}
{"compound": "CC(=O)c1ccc(NC(=O)CSC(=S)N2CCCC2)cc1", "activation": "10.1%"}
{"compound": "CCC(=O)N1CCCc2ccccc21", "activation": "0.602%"}
{"compound": "O=[N+]([O-])c1cc(S(=O)(=O)NCCc2ccccn2)ccc1Cl", "activation": "-0.0808%"}
{"compound": "CC(=NCc1ccco1)C1=C(O)c2ccccc2C1=O", "activation": "8.33%"}
{"compound": "COc1ccc(S(=O)(=O)N(C)C)cc1NC(=O)CSc1ncccn1", "activation": "-2.73%"}
{"compound": "O=C1N/C(=N\\N=C\\c2ccco2)SC1Cc1ccc(F)cc1", "note": "(stereo not drawn)", "activation": "-12.3%"}
{"compound": "COc1ccc2nc(C)cc(Nc3cccc(C(=O)O)c3)c2c1", "activation": "-5.14%"}
{"compound": "O=C(CSc1nnnn1C1CCCC1)N1CCCCC1", "Potency": "3550 nM (active)"}
{"compound": "COc1ccc2c(c1OC)C(=O)c1ccccc1C2=O", "Potency": "2820 nM (active)"}
{"compound": "O=C(CCNS(=O)(=O)c1ccccc1)NCCSc1ccc(Br)cc1", "activation": "0.759%"}
{"compound": "CC(=O)c1sc(N/N=C\\c2ccc(C)cc2)nc1C", "Potency": "3550 nM (active)"}
{"compound": "COc1ccccc1C(=O)NC(CCSC)C(=O)N1CCN(C(C)=O)CC1", "note": "(stereo not drawn)", "activation": "1.51%"}
{"compound": "O=C1C=C(c2cccc(Cl)c2)C[C@@H](c2ccc(F)cc2)C1", "activation": "-2.9%"}
{"compound": "COc1cc(SC)ccc1C(=O)NCCOc1ccccc1Cl", "Potency": "3160 nM (active)"}
{"compound": "O=C(N/N=C/c1cccc(Br)c1)c1ccc(N2CCCC2=O)cc1", "activation": "-8.21%"}
{"compound": "CCOC(=O)c1c(C)[nH]c(C(=O)OCC(=O)N2CCCC2=O)c1C", "activation": "-3.33%"}
{"compound": "Cc1ccc(-n2c(C)cc(C(=O)CSc3nnc4ccccn34)c2C)cc1", "Potency": "891 nM (active)"}
{"compound": "COn1c(-c2ccc(Cl)cc2Cl)nc2ncccc21", "activation": "-1.68%"}
{"compound": "COc1ccc(C(=O)CSc2nc(C)cc(C)n2)cc1[N+](=O)[O-]", "activation": "2.6%"}
{"compound": "CCC[C@H]1CCCC/C=C\\CCCC(=O)OCCN1C(=O)OC(C)(C)C", "activation": "-2.58%"}
{"compound": "Cc1ccc(C)c(NC(=S)NNC(=O)c2csc(C)c2)c1", "activation": "-1.13%"}
{"compound": "CCCC(=O)N1c2ccc(-c3csc(N)n3)cc2CC1C", "note": "(stereo not drawn)", "Potency": "2820 nM (active)"}
{"compound": "O=C(NCCc1ccc(C(F)(F)F)cc1)c1ccc2c(c1)OCO2", "activation": "-0.0657%"}
{"compound": "CCOC(=O)c1cn[nH]c1NC(=S)Nc1ccccc1", "Potency": "2820 nM (active)"}
{"compound": "Cc1cc(C)nc(Nc2ncn[nH]2)n1", "activation": "0.165%"}
{"compound": "COc1cccc(NC(=O)c2ccc(Cn3cc([N+](=O)[O-])cn3)o2)c1", "activation": "-0.132%"}
{"compound": "CC1CCCCC1NC(=O)COC(=O)Cc1ccc(Cl)cc1", "note": "(stereo not drawn)", "activation": "-1.97%"}
{"compound": "Cc1ccnc(NC(=O)CCCOc2ccccc2)c1", "activation": "-5.09%"}
{"compound": "CCC(=O)Nc1ccc(-c2ccc(N3CCCCC3)nn2)cc1", "Potency": "2240 nM (active)"}
{"compound": "COC(=O)C1=CO[C@@H](O[C@@H]2O[C@H](CO)[C@@H](O)[C@H](O)[C@H]2O)C2C1C[C@H](O)[C@@H]2C", "note": "(stereo partly drawn)", "activation": "-0.388%"}
{"compound": "O=C(C1CCC1)N1CCN(S(=O)(=O)c2ccc([N+](=O)[O-])cc2)CC1", "activation": "-0.512%"}
{"compound": "COc1cccc(-c2cc(C(=O)N3CCN(c4ccccc4OC)CC3)no2)c1", "activation": "-2.96%"}
{"compound": "Cc1ccc(/C(N)=N/OC(=O)COc2ccc(Cl)c(C)c2)cc1", "activation": "-3.15%"}
{"compound": "NS(=O)(=O)c1ccc2nc(NC(=O)C3=COCCO3)sc2c1", "Potency": "1780 nM (active)"}
{"compound": "CCc1ccccc1OCC(=O)Nc1ccc(C)c(S(=O)(=O)N2CCCCCC2)c1", "activation": "0.449%"}
{"compound": "O=C(/C=C/c1ccc2c(c1)OCO2)NCc1ccc(F)cc1", "activation": "1.01%"}
{"compound": "Nc1ccc2nn(-c3ccc(Cl)cc3)nc2c1", "Potency": "447 nM (active)"}
{"compound": "CN(Cc1cnccn1)C(=O)c1cc(COc2cccc(C(F)(F)F)c2)on1", "activation": "20.7%"}
{"compound": "O=[N+]([O-])c1ccc2nc(-c3ccccn3)[nH]c2c1", "Potency": "1580 nM (active)"}
{"compound": "COc1cccc2cc(C(N)=O)/c(=N\\NC(=O)c3ccccc3)oc12", "Potency": "2820 nM (active)"}
{"compound": "O=C(CCNS(=O)(=O)c1ccccc1C(F)(F)F)Nc1ccncc1", "activation": "-2.75%"}
{"compound": "CSc1nnc2ccc(-c3ccc(C)cc3)nn12", "activation": "-3.85%"}
{"compound": "CCCCN(C(=O)C1CCC1)c1c(N)n(Cc2ccccc2)c(=O)[nH]c1=O", "activation": "2.36%"}
{"compound": "CCOc1ccc2nc(N(CCN(C)C)C(=O)c3ccc4ccccc4c3)sc2c1", "activation": "-4.66%"}
{"compound": "CCc1ccc(NC(=O)Cn2ncn3c(cc4ccccc43)c2=O)cc1", "activation": "-5.3%"}
{"compound": "CC1CCCC(NC(=O)c2cc(-c3ccncc3)nc3ccccc23)C1C", "note": "(stereo not drawn)", "activation": "4.76%"}
{"compound": "O=C(CSc1nnc(COc2ccc(Cl)cc2)n1Cc1ccco1)N1CCNC1=O", "activation": "-9.88%"}
{"compound": "CCCc1cc(C(=O)Nc2ccc(C(=O)OC)cc2)cs1", "activation": "4.68%"}
{"compound": "CNC(=S)N/N=C/c1ccc(N2CCOCC2)s1", "activation": "2.1%"}
{"compound": "Cc1ccc(NS(=O)(=O)c2ccc3c(c2)CC(=O)N3)cc1Cl", "activation": "0.741%"}
{"compound": "CCC(C)N(C(=O)CSc1ncnc2c1cnn2-c1ccccc1)C1CCS(=O)(=O)C1", "note": "(stereo not drawn)", "activation": "-1.19%"}
{"compound": "COc1ccccc1OCCNC(=O)C(CCSC)NC(=O)COc1ccccc1", "note": "(stereo not drawn)", "activation": "-3.08%"}
{"compound": "CCCC(=O)Nc1ccc2c(c1)nc(CCNC(=O)c1ccco1)n2C", "activation": "1.18%"}
{"compound": "CCc1noc(C)c1C(=O)N1CCN(S(=O)(=O)c2cccc(C(F)(F)F)c2)CC1", "activation": "-1.26%"}
{"compound": "O=C(Nc1ccccc1N1CCCCC1)c1ccc2nccnc2c1", "activation": "-2.42%"}
{"compound": "COc1ccc(OC)c(/C=C/C(=O)OCC(=O)Nc2ccc3c(c2)OCCO3)c1", "activation": "-4.86%"}
{"compound": "CS(=O)(=O)N1CCc2nc(-c3ccccc3)sc2C1", "Potency": "2510 nM (active)"}
{"compound": "COC(=O)Cc1ccc(OCC(=O)NC2CCCC2)cc1", "activation": "1.62%"}
{"compound": "C/C(=N/NC(=O)C1COc2ccccc2O1)c1ccco1", "note": "(stereo not drawn)", "activation": "-0.848%"}
{"compound": "CCOC(=O)N1CCN(C(=O)COc2ccc3oc4c(c3c2)CCCC4)CC1", "activation": "0.817%"}
{"compound": "COc1ccc(C(=O)N2CCN(c3ncccn3)CC2)cc1S(=O)(=O)N1CCOCC1", "activation": "-2.21% [at 1.84 µM]"}
{"compound": "CCC(=O)Nc1sc(C(=O)Nc2ccccc2)c(C)c1C(=O)OC", "Potency": "794 nM (active)"}
{"compound": "Cc1cc(/C=C2/NC(=O)NC2=O)c(C)n1-c1cccnc1", "activation": "1.57%"}
{"compound": "CCCCCN1CC(O)=C(c2nc(-c3ccc(Cl)cc3)cs2)C1=N", "activation": "0.95%"}
{"compound": "COc1cccc(OCCOc2cccc(/C=N/n3cnnc3)c2)c1", "Potency": "3980 nM (active)"}
{"compound": "CC(=O)Nc1ccc(NC(=O)C(NS(=O)(=O)c2ccc3c(c2)OCCO3)C(C)C)cc1", "note": "(stereo not drawn)", "activation": "-1.18%"}
{"compound": "O=C1COc2ccc(C(=O)CSc3ccc(Br)cc3)cc2N1", "activation": "3.97%"}
{"compound": "CC(=O)c1sc(NC(=O)c2ccc(C)cc2)nc1C", "Potency": "1580 nM (active)"}
{"compound": "CCN(C(=O)CSc1ncnc2c1cnn2-c1ccccc1)C1CCS(=O)(=O)C1", "note": "(stereo not drawn)", "activation": "5%"}
